According to the supplement of paper PMC10849652:
Targets with a hit are over-represented here; the source holds about 8,800 in all. About 0.5% of all pairs of compound and target were hits. A number with no mark means an inactive call.

Experiments:
Test in all cases: log2 fold change, soluble protein after heating vs DMSO (PISA); higher = thermal stabilisation; K562 lysate, 10 uM; active = over 0.2 and 3.5 SD of the protein, either way, in both replicates (recomputed)
[1] = compound: NCC(=O)Nc1ccc(-n2nc(C(F)(F)F)cc2-c2ccc3c(ccc4ccccc43)c2)cc1
In short: (§1)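 Following dounce homogenisation of K562 pellets in PBS pH 7.4 with 1 mM MgCl2, crude extract at 1 mg/mL protein was incubated for 30 min with 10 μM compound. Aliquots were then heated for 3 min over 48°C-58°C and pooled, NP-40 was added to 0.5% at 4°C, and soluble protein was recovered as the supernatant at 21,000xg for 90 min. Channel-sum-equalised TMTpro 16plex LC-MS/MS quantified this protein. Each value, from duplicates, is a log-two fold change in thermal stability relative to solvent controls.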

vorinostat = compound: O=C(CCCCCCC(=O)Nc1ccccc1)NO [vorinostat]
In short: as §1

silmitasertib = compound: O=C(O)c1ccc2c(c1)nc(Nc1cccc(Cl)c1)c1ccncc12 [silmitasertib]
In short: as §1

[2] = compound: O=C1NC(=O)C(c2cnc3ccccn23)=C1c1cn2c3c(cc(F)cc13)CN(C(=O)N1CCCCC1)CC2
In short: as §1

entospletinib = compound: c1cn2cc(-c3ccc4cn[nH]c4c3)nc(Nc3ccc(N4CCOCC4)cc3)c2n1 [entospletinib]
In short: as §1

UniProt Q86X10, sequence (Q86X10 whole entry, looked up): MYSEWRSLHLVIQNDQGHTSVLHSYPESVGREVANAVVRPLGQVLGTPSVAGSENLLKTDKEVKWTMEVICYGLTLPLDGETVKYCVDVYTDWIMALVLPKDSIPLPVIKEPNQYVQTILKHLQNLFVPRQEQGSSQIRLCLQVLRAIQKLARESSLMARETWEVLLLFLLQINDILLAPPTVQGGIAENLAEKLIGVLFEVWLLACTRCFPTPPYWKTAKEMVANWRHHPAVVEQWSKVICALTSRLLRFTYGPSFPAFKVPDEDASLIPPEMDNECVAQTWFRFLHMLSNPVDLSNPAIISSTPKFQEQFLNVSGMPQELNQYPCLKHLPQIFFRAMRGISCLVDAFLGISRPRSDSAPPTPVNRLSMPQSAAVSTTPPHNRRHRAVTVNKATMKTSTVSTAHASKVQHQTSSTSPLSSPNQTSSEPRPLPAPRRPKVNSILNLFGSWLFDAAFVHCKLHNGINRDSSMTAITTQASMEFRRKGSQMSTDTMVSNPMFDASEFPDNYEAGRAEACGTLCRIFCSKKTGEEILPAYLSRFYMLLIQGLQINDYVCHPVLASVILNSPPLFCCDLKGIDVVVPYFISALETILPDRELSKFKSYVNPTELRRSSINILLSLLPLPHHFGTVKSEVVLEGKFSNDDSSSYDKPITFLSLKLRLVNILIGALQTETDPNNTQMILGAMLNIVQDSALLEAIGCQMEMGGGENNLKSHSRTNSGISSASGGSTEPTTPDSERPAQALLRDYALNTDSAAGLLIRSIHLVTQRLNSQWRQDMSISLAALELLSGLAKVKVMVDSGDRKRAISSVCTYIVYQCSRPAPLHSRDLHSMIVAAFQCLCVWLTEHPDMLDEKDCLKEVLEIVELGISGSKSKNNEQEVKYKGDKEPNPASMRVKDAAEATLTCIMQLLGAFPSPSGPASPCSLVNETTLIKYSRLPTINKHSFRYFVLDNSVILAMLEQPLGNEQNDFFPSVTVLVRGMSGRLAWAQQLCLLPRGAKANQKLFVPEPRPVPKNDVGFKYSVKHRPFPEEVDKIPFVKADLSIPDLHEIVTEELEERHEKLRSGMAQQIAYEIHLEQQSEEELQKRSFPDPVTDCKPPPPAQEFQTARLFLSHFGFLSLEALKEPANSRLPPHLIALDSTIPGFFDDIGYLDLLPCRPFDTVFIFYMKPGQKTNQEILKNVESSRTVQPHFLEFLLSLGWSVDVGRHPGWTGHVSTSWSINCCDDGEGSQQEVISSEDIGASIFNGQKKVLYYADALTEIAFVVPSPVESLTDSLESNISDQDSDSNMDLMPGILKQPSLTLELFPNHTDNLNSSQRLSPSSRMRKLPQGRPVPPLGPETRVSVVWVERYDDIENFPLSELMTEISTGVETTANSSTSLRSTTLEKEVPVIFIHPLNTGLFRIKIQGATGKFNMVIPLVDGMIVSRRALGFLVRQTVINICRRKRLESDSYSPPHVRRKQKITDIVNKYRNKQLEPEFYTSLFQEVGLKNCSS
UniProt P49792, sequence (P49792 whole entry, looked up): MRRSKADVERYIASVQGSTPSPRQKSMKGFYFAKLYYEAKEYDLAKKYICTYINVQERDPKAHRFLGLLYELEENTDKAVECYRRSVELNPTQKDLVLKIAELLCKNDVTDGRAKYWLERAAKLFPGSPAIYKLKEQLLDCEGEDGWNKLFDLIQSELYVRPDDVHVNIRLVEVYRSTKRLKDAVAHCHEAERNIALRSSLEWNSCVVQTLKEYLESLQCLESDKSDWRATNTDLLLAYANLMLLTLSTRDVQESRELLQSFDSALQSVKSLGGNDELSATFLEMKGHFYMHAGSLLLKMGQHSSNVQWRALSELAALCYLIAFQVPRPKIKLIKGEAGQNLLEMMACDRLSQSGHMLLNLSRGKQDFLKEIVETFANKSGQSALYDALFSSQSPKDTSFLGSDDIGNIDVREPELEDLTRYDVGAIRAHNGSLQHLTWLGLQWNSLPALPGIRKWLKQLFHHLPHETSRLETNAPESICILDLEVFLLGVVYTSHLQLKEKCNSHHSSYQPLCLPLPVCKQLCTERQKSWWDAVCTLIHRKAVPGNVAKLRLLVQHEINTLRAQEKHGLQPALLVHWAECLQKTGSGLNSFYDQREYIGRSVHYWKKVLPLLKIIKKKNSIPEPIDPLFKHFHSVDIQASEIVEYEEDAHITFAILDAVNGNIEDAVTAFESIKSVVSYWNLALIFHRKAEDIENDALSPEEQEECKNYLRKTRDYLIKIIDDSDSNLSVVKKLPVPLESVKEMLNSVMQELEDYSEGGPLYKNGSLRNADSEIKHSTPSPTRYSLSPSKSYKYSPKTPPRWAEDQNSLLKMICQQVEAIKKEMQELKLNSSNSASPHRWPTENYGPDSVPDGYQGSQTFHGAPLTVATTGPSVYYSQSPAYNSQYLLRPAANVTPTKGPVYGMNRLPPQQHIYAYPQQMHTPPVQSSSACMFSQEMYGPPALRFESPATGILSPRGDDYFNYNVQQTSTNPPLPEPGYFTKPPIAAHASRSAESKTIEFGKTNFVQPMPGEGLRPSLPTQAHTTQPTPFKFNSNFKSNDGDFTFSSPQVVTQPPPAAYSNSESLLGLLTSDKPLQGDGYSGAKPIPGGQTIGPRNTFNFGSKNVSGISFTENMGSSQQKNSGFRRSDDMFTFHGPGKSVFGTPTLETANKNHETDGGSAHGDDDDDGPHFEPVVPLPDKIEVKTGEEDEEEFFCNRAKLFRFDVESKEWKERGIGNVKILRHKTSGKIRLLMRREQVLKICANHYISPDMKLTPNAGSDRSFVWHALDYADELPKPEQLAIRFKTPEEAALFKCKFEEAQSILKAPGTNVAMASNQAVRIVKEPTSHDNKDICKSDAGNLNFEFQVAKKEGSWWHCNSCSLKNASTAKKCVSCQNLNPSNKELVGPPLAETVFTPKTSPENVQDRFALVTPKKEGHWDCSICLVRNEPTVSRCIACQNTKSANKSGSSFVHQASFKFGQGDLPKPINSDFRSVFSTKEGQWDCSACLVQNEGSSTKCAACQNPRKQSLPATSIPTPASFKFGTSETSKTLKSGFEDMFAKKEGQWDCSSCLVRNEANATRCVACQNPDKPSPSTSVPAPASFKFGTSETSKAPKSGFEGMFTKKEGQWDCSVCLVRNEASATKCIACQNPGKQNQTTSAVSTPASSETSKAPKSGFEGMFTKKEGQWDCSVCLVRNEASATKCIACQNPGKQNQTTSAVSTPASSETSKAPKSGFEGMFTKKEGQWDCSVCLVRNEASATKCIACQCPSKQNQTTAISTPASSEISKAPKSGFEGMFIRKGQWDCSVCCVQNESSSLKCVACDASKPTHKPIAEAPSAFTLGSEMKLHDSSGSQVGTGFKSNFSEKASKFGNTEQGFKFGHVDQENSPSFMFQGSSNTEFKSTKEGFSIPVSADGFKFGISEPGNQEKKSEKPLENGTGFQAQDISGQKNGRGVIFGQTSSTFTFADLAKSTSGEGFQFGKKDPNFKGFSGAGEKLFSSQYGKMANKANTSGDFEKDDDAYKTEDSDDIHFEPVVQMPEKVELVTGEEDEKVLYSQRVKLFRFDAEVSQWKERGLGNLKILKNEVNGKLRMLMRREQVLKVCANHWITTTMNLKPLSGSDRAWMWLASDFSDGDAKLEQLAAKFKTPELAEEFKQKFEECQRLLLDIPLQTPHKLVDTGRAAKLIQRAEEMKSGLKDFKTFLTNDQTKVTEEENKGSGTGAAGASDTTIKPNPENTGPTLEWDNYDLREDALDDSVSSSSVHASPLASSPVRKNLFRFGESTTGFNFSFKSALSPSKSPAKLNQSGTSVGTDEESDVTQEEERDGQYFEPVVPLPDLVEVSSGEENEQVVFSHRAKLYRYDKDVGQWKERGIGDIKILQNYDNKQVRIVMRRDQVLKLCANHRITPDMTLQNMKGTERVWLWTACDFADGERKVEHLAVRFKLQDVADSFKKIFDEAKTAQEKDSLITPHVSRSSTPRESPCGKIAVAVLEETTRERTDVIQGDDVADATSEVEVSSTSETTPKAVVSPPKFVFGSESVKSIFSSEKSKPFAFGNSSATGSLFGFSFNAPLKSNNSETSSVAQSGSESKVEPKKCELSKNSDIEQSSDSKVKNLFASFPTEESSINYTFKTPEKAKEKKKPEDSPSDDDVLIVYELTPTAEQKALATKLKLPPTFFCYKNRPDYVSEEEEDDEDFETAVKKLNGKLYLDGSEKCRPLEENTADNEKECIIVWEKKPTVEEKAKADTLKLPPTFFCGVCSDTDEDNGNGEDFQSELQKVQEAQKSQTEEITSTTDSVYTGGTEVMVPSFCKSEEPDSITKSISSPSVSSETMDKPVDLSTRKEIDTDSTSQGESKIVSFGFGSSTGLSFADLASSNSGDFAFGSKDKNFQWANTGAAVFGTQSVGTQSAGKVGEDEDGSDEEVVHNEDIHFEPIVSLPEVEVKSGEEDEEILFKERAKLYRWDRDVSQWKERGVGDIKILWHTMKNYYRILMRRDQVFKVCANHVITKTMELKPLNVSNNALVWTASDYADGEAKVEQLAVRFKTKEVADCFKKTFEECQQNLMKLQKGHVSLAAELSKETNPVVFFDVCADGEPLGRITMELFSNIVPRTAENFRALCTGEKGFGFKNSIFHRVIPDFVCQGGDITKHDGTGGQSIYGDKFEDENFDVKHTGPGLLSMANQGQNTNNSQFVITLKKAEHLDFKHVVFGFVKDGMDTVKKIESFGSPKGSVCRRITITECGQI
UniProt Q99574, sequence (Q99574 whole entry, looked up): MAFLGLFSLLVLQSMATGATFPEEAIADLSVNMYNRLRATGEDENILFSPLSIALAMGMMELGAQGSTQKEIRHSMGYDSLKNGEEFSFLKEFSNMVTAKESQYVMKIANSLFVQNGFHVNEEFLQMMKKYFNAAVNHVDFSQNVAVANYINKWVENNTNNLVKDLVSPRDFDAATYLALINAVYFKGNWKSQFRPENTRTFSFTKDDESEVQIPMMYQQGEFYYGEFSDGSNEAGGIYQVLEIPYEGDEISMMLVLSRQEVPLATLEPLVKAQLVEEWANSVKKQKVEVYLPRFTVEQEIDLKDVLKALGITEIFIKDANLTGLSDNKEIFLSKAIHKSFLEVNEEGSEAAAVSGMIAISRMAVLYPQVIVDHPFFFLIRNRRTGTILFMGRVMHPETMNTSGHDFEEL

Target	log2 fold change [1]	log2 fold change (vorinostat)	log2 fold change (silmitasertib)	log2 fold change [2]	log2 fold change (entospletinib)
RANBP6 (UniProt O60518)	0.013	-0.345 (active)	0.054	0.041	0.011
RAPGEF4 (UniProt Q8WZA2)	0.219	0.143	-0.09	0.353	0.014
SAMD4A (UniProt Q9UPU9)	-0.038	-0.647 (active)	0.027	0.014	-0.053
RFC4 (UniProt P35249)	0.013	-0.423 (active)	0.033	0.008	0.006
RETSAT (UniProt Q6NUM9)	-0.087	0.17	-0.016	0.058	0.036
SDHC (UniProt Q99643)	-0.046	-0.196	0.048	-0.071	0.088
RNF149 (UniProt Q8NC42)	0.036	0.098	0.013	0.015	–
RFC5 (UniProt P40937)	0.019	-0.492 (active)	0.031	0.019	0.014
RECQL4 (UniProt O94761)	-0.003	-0.044	0.019	0.022	-0.023
RPL28 (UniProt P46779)	0.012	0.033	0.008	0.043	0.007
SAMHD1 (UniProt Q9Y3Z3)	-0.012	-0.352 (active)	-0.002	0.032	0.031
RAC2 (UniProt P15153)	-0.073	-0.25 (active)	0.024	0.102	0.024
RNF123 (UniProt Q5XPI4)	0.014	-0.385 (active)	-0.016	-0.002	0
RPAP1 (UniProt Q9BWH6)	0.006	-0.232 (active)	0	0.015	-0.025
RAB27A (UniProt P51159)	-0.033	-0.08	0.066	-0.009	0.023
RMI2 (UniProt Q96E14)	-0.008	-0.586 (active)	0.092	0.041	-0.01
RRM1 (UniProt P23921)	0.011	-0.227 (active)	0.027	-0.003	-0.013
SASS6 (UniProt Q6UVJ0)	0.015	-0.381 (active)	0.012	0.021	0.003
RPS4X (UniProt P62701)	0.008	0.106	0.028	0.015	0.016
SEH1L isoform 1 (UniProt Q96EE3)	0.056	-0.001	-0.02	-0.008	-0.011
RNPS1 (UniProt Q15287)	-0.014	0.02	-0.093	-0.012	0.009
S100A11 (UniProt P31949)	-0.085	0.106	-0.057	0.046	-0.045
SATB2 (UniProt Q9UPW6)	0	-0.347 (active)	0.051	-0.024	0.036
REXO4 (UniProt Q9GZR2)	0.03	-0.127	0.05	-0.035	0.067
SCCPDH (UniProt Q8NBX0)	-0.129	0.34	-0.19	0.115	0.087
RPS6KB1 (UniProt P23443)	-0.049	-0.319 (active)	0.132	-0.017	-0.005
RALGAPB (UniProt Q86X10)	0.004	-0.299 (active)	0.017	-0.017	-0.029
RTN4IP1 (UniProt Q8WWV3)	-0.1	-0.338 (active)	0.165	0.054	-0.01

Target	log2 fold change [1]	log2 fold change (vorinostat)	log2 fold change (silmitasertib)	log2 fold change [2]	log2 fold change (entospletinib)
SELENOK (UniProt Q9Y6D0)	-0.192	–	–	–	–
RNF170 (UniProt Q96K19)	-0.003	0.004	0.169	–	–
RPLP0P6 (UniProt Q8NHW5)	0.009	0.123	0.004	-0.003	0.017
RAB8B (UniProt Q92930)	-0.022	0.135	-0.025	0	-0.021
QRSL1 (UniProt Q9H0R6)	0.066	-0.308 (active)	0.051	0.028	0.019
SAR1B (UniProt Q9Y6B6)	-0.083	0.155	-0.103	-0.044	-0.053
RPL36AL (UniProt Q969Q0)	-0.056	0.124	0.011	0.131	-0.001
RAB1B (UniProt Q9H0U4)	0.025	0.186	0.007	-0.039	-0.011
RASA3 (UniProt Q14644)	-0.022	-0.361 (active)	-0.08	-0.015	0.017
SERPINI1 (UniProt Q99574)	-0.04	0.124	-0.021	-0.003	-0.016
RPL37A (UniProt P61513)	0.028	0.08	-0.021	0.093	-0.005
RBM5 (UniProt P52756)	0.036	-0.427 (active)	0.072	-0.056	0.023
RANBP2 (UniProt P49792)	-0.01	-0.343 (active)	-0.004	0.001	-0.006
SCML2 (UniProt Q9UQR0)	-0.099	-0.243 (active)	0.039	0.037	0.007
RDH14 (UniProt Q9HBH5)	-0.072	-0.318 (active)	0.044	0.004	0.026
QTRT2 isoform 4 (UniProt Q9H974)	0.004	0.079	-0.011	-0.007	0.022
SEC24D isoform 2 (UniProt O94855)	-0.017	-0.251 (active)	0.037	-0.013	-0.003
RAD54L2 (UniProt Q9Y4B4)	0.119	-0.487 (active)	0.04	0.01	0.014
RSU1 (UniProt Q15404)	0.018	0.15	0	0.034	0.003
RPTOR (UniProt Q8N122)	0.002	-0.337 (active)	0.048	0.012	-0.01
SERINC3 (UniProt Q13530)	-0.027	0.019	-0.012	0.017	0.024
RABGGTB (UniProt P53611)	-0.058	-0.286 (active)	0.006	-0.005	-0.044
RPS6KA1 (UniProt Q15418)	0.014	-0.157	0.553 (active)	0.123	-0.038
RAP1B (UniProt F5GZG1)	-0.051	-0.054	-0.004	-0.099	-0.026
RECQL5 (UniProt O94762)	-0.063	-0.307 (active)	-0.094	0.03	0.024
RAB3IL1 (UniProt E9PK89)	0.016	-0.614 (active)	0.011	0.079	-0.158
RPS6KA3 (UniProt P51812)	-0.017	-0.384	0.362	0.181	-0.052
